Source: PubChem
aSyn rescue: qHTS of alpha-syn Inhibitors; AID 652106, 2013; 370,000 tested, 0.14% active; Yeast expressing alpha-synuclein, growth rescue, BacTiter-Glo, 24 h; Potency, µM (titrated, usually from 46.1 µM), inactives show at the highest dose growth rescue (activation), actives largely listed as activators; also: % of control where 0% means no effect; nearly all actives have a fitted effect of over 65% in size
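Screening used galactose-induced yeast with toxic alpha-synuclein levels, exposed to compound for 24 hr at 30 deg C. Cell growth, read with BacTiter-Glo luminescence, gave the measured signal.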
FUS yeast rescue: qHTS for Suppressors of FUS Proteinopathy: Primary screen using FUS-linked yeast assay. S. cerevisiae FUS-expressing, growth rescue, OD600, 24 h. Potency, µM (titrated, usually from 76.6 µM), most hits filed as activators. 390,000 tested, 0.24% active. AID 1347120, 2019;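 also: plate controls were DMSO vehicle for no effect and reference control for full effect; nearly all actives have a fitted effect of over 55% in size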
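Read-out: OD at 600 nm after 24hr at 30C, reporting rescue of FUS-induced yeast toxicity. Cells at OD 0.005 in galactose (2%) minimal medium; compounds tested in a dilution series; CP55940 titration from 92uM final as control.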
GRP78 ERSR act: qHTS for Inducers of the Endoplasmic Reticulum Stress Response (ERSR) in Human Glioma: qHTS; Potency, µM, without a hit: at the top dose activation, actives largely listed as activators; U87-MG GRP78 promoter luciferase reporter, 16 h; 420,000 tested, 0.02% active; also: series mostly up to about 76 µM; % of control where 0% means no effect; nearly all actives have a fitted effect of over 35% in size
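Stably transfected U87-MG glioma cells carrying a GRP78-based luciferase sensor; 16 h compound incubation. Luminescence end-point read 10 min after Bright-Glo addition at room temperature.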
TDP43 rescue: qHTS of TDP-43 Inhibitors; Potency, µM (top dose mostly 46.1 µM), for the others: top-dose growth rescue (activation), hits mostly activators; 410,000 tested, 1.8% active; TDP-43 expressing yeast growth rescue, BacTiter-Glo, 24 h; also: % of control where 0% means no effect; nearly all actives have a fitted effect of over 50% in size
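Readout is BacTiter-Glo luminescence of cell growth, so inhibitors register as activators. TDP-43-expressing yeast at OD600=0.02 in galactose medium, after raffinose pregrowth to mid-log, were incubated with compound for 24 hr at 30 deg C.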
Abeta rescue: qHTS for compounds that reverse cellular toxicity of Amyloid beta (A-beta) peptide in yeast: Primary Screen; 410,000 tested, 0.063% active; Potency, µM (titrated, usually from 46.1 µM), actives largely listed as activators; yeast expressing A-beta42, growth rescue, OD600, 48 h; response scale: 0% DMSO, 100% iron-clioquinol control; also: nearly all actives have a fitted effect of over 55% in size
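Growth rescue measured by 600 nm absorbance after 48 h yeast culture at 30 C with compound. Values normalized between DMSO and an equimolar ferric chloride plus clioquinol control.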
MBNL1 CUG block: qHTS Assay for Inhibitors of MBNL1-poly(CUG) RNA binding; TR-FRET MBNL1-His/biotin-(CUG)12 binding, 665/545 ratio; Potency, µM (highest dose often 57.5 µM), for inactives: at the top dose activity change, negative = inhibition, most hits filed as inhibitors; 280,000 tested, 0.036% active; active = well fitted inhibition curve with a large enough effect in the signal ratio, with a control signal flat, not every such curve was filed as active; inconclusive = small, poorly fitted or top-dose-only effect, or effect the other way, or a change in a side signal; inactive = no such curve, though single readings can be large or run the other way; the % refers to the signal ratio; also: % is scaled to controls: 0 for no effect and ±100 for the full control effect
Target sequence (Q9NR56 whole entry, looked up): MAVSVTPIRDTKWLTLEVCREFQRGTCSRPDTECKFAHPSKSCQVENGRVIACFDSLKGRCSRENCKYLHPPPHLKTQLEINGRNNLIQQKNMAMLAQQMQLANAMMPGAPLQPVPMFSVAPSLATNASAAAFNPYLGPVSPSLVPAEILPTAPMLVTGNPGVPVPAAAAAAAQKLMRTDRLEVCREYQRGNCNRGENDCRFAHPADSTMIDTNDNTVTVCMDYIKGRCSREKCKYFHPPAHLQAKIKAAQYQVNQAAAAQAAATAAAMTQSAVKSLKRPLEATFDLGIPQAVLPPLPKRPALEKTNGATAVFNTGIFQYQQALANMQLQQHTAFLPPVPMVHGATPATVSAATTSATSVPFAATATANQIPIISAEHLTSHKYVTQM
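Compound titration spanned 92 nM–58 uM against the MBNL1-His/biotin-(CUG)12 complex. After 60 min at room temperature with 5 nM streptavidin-XL665 and 0.055 ng/ul terbium anti-His, ratiometric 665/545 nm emission (Ex 340 nm) normalized to controls.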
* = called active by the depositor; i = inactive; u = inconclusive; x = no result given; ! = not confirmed by another sample; [ ] = another dose, or the depositor's remark. A selection: hits, their analogues and other compounds. The true share with any hit is near 2%. Unless noted, calls follow the shape of the dose curve; as a rule, active = well fitted curve in the direction sought with a large enough effect; inconclusive = small, poorly fitted or top-dose-only effect, or another doubt; inactive = no such curve, though single readings can be large; an effect the other way counts as inactive or inconclusive. Potency is read from the fitted curve at half-maximal effect.

SMILES	aSyn rescue	FUS yeast rescue	GRP78 ERSR act	TDP43 rescue	Abeta rescue	MBNL1 CUG block
O=C(NC1CCCN(c2ccc(C(F)(F)F)cn2)C1)c1ccncc1 (configuration not stated)	u	i	-1%	u	i	-1%
COc1ccccc1C(=O)Nc1nnc(-c2ccc3c(c2)CCCC3)o1	u	u	-2%	18µM*	i	-10%
CCOC(=O)/C=C/c1ccc2c(c1)S(=O)(=O)N(C1CCCC1)[C@H]2CC(=O)OCC	x	x	-1%	x	x	x
O=C(NCCc1csc(-c2ccc(Cl)cc2)n1)c1ccco1	-14%	i	0%	16µM*!	i	14%
COC(=O)[C@@]12CCCCC3=C1N(CCC3)C(=O)[C@H]2CC(=O)NCc1ccc(C)o1	x	i	x	x	x	x
Cc1cccc(N2CCN(C(=O)NCc3noc4ccccc34)CC2)c1C	x	i	3%	u	i	x
CC(NC(=O)c1cc(F)ccc1F)c1nnc2n1CCN(Cc1ccc(-c3ccccc3)cc1)CC2 (configuration not stated)	x	x	-5%	x	x	x
COc1ccc2c(-c3ccccc3)cc(SCC(=O)N(C)C)nc2c1	-17%	i	0%	22µM*	i	3%
CC(=O)c1ccc(NCCCN2CCC(C(O)(c3ccccc3)c3ccccc3)CC2)cc1	x	i	x	x	x	x
O=[N+]([O-])c1cccc(C2=Nn3c(nnc3-c3ccccc3)SC2)c1	x	i	x	x	x	x
CCc1cc(-c2onc(C)c2-c2cscn2)c(O)cc1OC	u	i	-5%	18µM*	i	-1%
CC(C)c1ccc(C2CC(c3ccc(Br)cc3)=NN2C(N)=S)cc1 (configuration not stated)	-13%	i	3%	-6%	10µM*	4%[11.5 µM]
O=C(OC12CCCN(C1)/C(=C/c1cccc(Cl)c1)C2)c1ccccc1 (configuration not stated)	x	i	x	x	x	x
O=C(CNc1ccc(Cl)cc1)c1ccc(Br)cc1	7%	i	4%	18%	i	0%
COC(=O)c1ccc2nc(-c3ccccc3)c(Cc3ccc(C)cc3)n2c1	6%	i	x	13µM*	i	x
CCCCOc1ccc(C(=O)NCCc2ccccc2)cc1	-1%	i	-3%	15%	i	1%
CCNC(=O)c1ccc2c(c1)sc1nc(-c3cccc(OC)c3)cn12	x	i	-3%	16µM*	i	x
CN1/C(=C\C(=O)c2ccco2)C(C)(C)c2ccccc21	-35%	i	2%	-61%	i	76%
O=C(NC1CCCCN(Cc2cccc(Cl)c2)C1=O)c1cccc([N+](=O)[O-])c1 (configuration not stated)	x	i	x	x	x	x
O=C(NCc1c(O)ccc2ccccc12)c1ccccc1	7%	i	2%	20µM*	u	-2%
Cc1ccc(/C(N)=N/OC(=O)c2cccc(F)c2)cc1	-30%	i	6%	-15%	i	5%
N#Cc1ccc(-c2c(-c3ccccc3)ncc3cc(F)ccc23)cc1	-35%	i	0%	16µM*	i	x
CCOC(=O)c1cc(S(=O)(=O)N2CCN(c3ccc(C)cc3C)CC2)[nH]n1	x	u	-2%	14µM*	i	x
Cc1scc(-c2n[nH]c(=S)n2Cc2ccccc2)c1C	6%	x	4%	u	i	10%
COc1ccc(CNC(=O)COc2ccc(C(=O)c3ccc(F)cc3)cc2)cc1	-10%	i	-3%	22%	i	x
SMILES	aSyn rescue	FUS yeast rescue	GRP78 ERSR act	TDP43 rescue	Abeta rescue	MBNL1 CUG block
CCC(=O)NNC(=S)NC(=O)c1ccc(C)cc1	u	i	-3%	20µM*	u	-4%
CCNC(=S)N/N=C/c1cc(C)n(-c2ccc(Cl)cc2)c1C	6%	i	11%	u	i	1%
O=C(/C=C/c1ccco1)N1CCN(c2ncccn2)CC1	-2%	i	-1%	10%	i	x
CC(=O)n1c(-c2ccccc2)c(-c2ccccc2)n(C)c1=O	-7%	i	2%	13µM*	i	x
Oc1ccc(/C=N/Nc2ncc(Br)cn2)c(O)c1	18µM*	i	5%	10%	i	17%
N/C(=N\C(=S)Nc1ccccc1)c1ccccc1	-11%	i	8%	u	u	-3%
CCc1c(-c2n[nH]c(=S)n2Cc2ccccc2)csc1C	-4%	i	-4%	11µM*	i	-9%
CN(C(=O)c1cccc(NC(=O)Cc2ccc([N+](=O)[O-])cc2)c1)C1CCCCC1	2%	u	-3%	12%	i	x
COC(=O)c1ccc(CNC(=O)COC(=O)CCC(=O)c2ccc(F)cc2)cc1	-2%	x	-2%	2%	i	x
CC(=O)N1CCC[C@H]1C(=O)NCC1Cc2cc(C)cc(-c3ccc(Cl)cc3)c2O1 (some centres not stated)	x	x	-1%	x	x	x
CCOc1ccccc1CN1CCCC(c2nc(C)ncc2-c2ccc(F)cc2)C1 (configuration not stated)	x	x	-5%	x	x	x
Cn1c(-c2c(N)n(CCCc3ccccc3)c3nc4ccccc4nc23)nc2ccccc21	-25%	32µM*	-3%	u	i	25%
CCCS(=O)(=O)NCc1c(C)ncc2c1CCN(C(=O)c1ccc3[nH]c4c(c3c1)CCCC4)C2	x	x	2%	x	x	x
COc1cc2c(NC3CCN(C)CC3)nc(N3CCCN(C)CC3)nc2cc1OCCCCCN(C)C	3%	x	-3%	x	x	x
N/C(CC1CC1(Cl)Cl)=N\OC(=O)c1ccccc1 (configuration not stated)	-35%	i	8%	18µM*	i	-11%
COC(=O)C1=C(C)N(Cc2ccccc2)C(=S)N[C@H]1c1ccccc1	21%	i	-5%	13µM*	i	-3%
O=C(O)c1ccccc1-c1cc2ccccc2[nH]1	2%	i	-3%	-3%	i	x
N#Cc1ccc(C(C(=O)Nc2ccc3c(c2)OCCO3)n2c(=O)c(-c3ccco3)nc3ccccc32)cc1 (configuration not stated)	u	6.3µM*	x	25%	i	x
